Nrf2 inh: Nrf2 qHTS screen for inhibitors | A549 ARE-Fluc reporter, luciferase luminescence, 18-24 h | Potency, µM (top dose mostly 46 µM), without a hit: at the top dose activity change, negative = inhibition, usual class: inhibitors | hit rate 2.1% among 360,000 | AID 504444, 2011; also: potency is read from the fitted curve at half-maximal effect; % is scaled to controls: 0 for no effect and ±100 for the full control effect; nearly all actives have a fitted effect of over 60% in size
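Quantitative HTS in A549 cells stably bearing an antioxidant response element-firefly luciferase construct. Inhibition of Nrf2-driven transcription was scored by luminescence after 18-24 h of compound exposure at 37 °C.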
IDH1 R132H inh: qHTS for Inhibitors of mutant isocitrate dehydrogenase 1 (IDH1): qHTS | IDH1-R132H enzyme, NADPH consumption, diaphorase/resazurin fluorescence | Potency, µM (highest dose often 76.6 µM), for inactives: top-dose activity change, negative = inhibition, most hits filed as inhibitors | hit rate 0.093% among 390,000 | AID 602179, 2012; also: potency is read from the fitted curve at half-maximal effect; % is scaled to controls: 0 for no effect and ±100 for the full control effect; nearly all actives have a fitted effect of over 65% in size
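IDH1-R132H (0.5 ug/mL dispensed) in pH 7.5 Tris buffer was preincubated 30 min with compound, then given a substrate mix of 0.016 mM NADPH and 2 mM alpha-KG for 80 min at room temperature; remaining NADPH was read by diaphorase/resazurin fluorescence.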
Nrf2 ARE act: qHTS of Nrf2 Activators; AREc32 ARE-luciferase reporter (MCF7-derived line), luminescence, 24 h; Potency, µM (doses to about 46.1 µM), for inactives: at the top dose activation, actives largely listed as activators; hit rate 0.31% among 410,000; AID 624171, 2012; also: potency is read from the fitted curve at half-maximal effect; % of control where 0% means no effect; nearly all actives have a fitted effect of over 65% in size
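Quantitative high-throughput format: AREc32 reporter cells, 1000 per well, received compound by pin transfer and were incubated 24 hr at 37 deg C, 5% CO2, before Steady-Glo luminescence detection.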
A549 viability: Nrf2 qHTS screen for inhibitors: counterscreen for cytotoxicity; A549 ARE-Fluc cells, CellTiter-Fluor viability, 18-24 h; Potency, µM (highest dose often 46 µM), for the others: at the top dose activity change, negative = cytotoxicity, most hits filed as inhibitors; hit rate 0.16% among 390,000; AID 504648, 2011; also: potency is read from the fitted curve at half-maximal effect; % is scaled to controls: 0 for no effect and ±100 for the full control effect
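Cytotoxicity counterscreen: CellTiter-Fluor fluorescence was measured in A549 ARE_Fluc cells after 18-24 h of compound exposure in a concentration series. The subsequent BugLite luminescent read reports ARE-luciferase activity.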
LDHA block: qHTS assay for inhibitors of human lactate dehydrogenase. hit rate 0.15% among 480,000. purified LDHA, NADH/diaphorase-resazurin fluorescence; hits give low values. AID 1347041, 2019. activity change, % (values are at about 110 or 230 µM); in the data active = activity change below about -30%; inconclusive = mostly about -25% to -30%;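 also: plate controls were DMSO wells for no effect and wells without enzyme for full effect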
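Enzyme activity of human lactate dehydrogenase 5 (2 nM; 0.06 mM NADH, 0.2 mM pyruvate, 5 min, RT) is measured via a resazurin/diaphorase fluorescence readout of residual NADH.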
ALOX12 inh: Primary qHTS assay for inhibitors of human arachidonate 12S-lipoxygenase (ALOX12): Round 2 | Polyunsaturated fatty acid lipoxygenase ALOX12 (Homo sapiens), P18054 | purified 12hLO, xylenol orange hydroperoxide absorbance | Potency, µM (series often up to 108 µM), inactives show at the top dose activity change, negative = inhibition, most hits filed as inhibitors | hit rate 1.1% among 580,000; also: potency is read from the fitted curve at half-maximal effect; % is scaled to controls: 0 for no effect and ±100 for the full control effect
Target sequence (P18054 whole entry, looked up): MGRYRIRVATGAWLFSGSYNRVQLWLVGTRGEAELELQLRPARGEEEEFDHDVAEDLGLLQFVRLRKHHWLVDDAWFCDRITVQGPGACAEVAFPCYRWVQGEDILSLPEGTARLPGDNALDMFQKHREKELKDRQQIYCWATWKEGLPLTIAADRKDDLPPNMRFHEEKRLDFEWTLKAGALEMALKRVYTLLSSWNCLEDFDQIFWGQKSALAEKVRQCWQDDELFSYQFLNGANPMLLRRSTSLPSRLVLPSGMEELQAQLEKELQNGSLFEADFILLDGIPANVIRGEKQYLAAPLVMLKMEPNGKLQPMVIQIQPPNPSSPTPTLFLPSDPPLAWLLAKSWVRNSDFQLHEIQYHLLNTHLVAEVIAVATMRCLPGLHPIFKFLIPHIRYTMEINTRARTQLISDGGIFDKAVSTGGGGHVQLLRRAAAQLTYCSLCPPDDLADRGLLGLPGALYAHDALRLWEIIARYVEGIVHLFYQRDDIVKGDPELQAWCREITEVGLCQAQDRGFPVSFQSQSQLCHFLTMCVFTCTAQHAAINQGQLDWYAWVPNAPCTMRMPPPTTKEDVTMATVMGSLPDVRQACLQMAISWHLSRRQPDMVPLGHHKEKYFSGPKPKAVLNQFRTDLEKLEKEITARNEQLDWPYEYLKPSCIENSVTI
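Purified human 12hLO (150 nM final) in 25 mM Hepes, 0.01% Triton X-100, pH 7.0 was preincubated 15 min at room temperature with compound. Then 40 uM arachidonic acid was added, 30 min. Hydroperoxide was read by Fe-XO absorbance ratio 573/405 nm.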
Numbers without * were called inactive; i = inactive; ? = inconclusive; nt = not tested or not shown; ! = a repeat was not active. Rows were chosen to be rich in hits. Some 2.7% of all compounds tested hit in one or more screens of this group. Unless noted, calls follow the shape of the dose curve; as a rule, active = well fitted curve in the direction sought with a large enough effect; inconclusive = small, poorly fitted or top-dose-only effect, or another doubt; inactive = no such curve, though single readings can be large; an effect the other way counts as inactive or inconclusive.

SMILES	Nrf2 inh	IDH1 R132H inh	Nrf2 ARE act	A549 viability	LDHA block	ALOX12 inh
COc1ccc(C2c3c(-c4c(C)cc(C)cc4O)n[nH]c3C(=O)N2Cc2ccco2)cc1 (centres undefined)	9%	nt	-3%	-7%	-1	?
COc1ccc(-c2nn(C)c3sc(C(=O)Nc4cc(OC)c(OC)c(OC)c4)cc23)cc1OC	23µM*	8%	4%	?	-3	-18%
O=C(O)c1ccccc1Nc1ccc([N+](=O)[O-])c2nonc12	-21%	4%	0%	18µM*	10	nt
C=CCNC1=C(Cl)C(=O)c2ccccc2C1=O	16µM*	0%	?	?	-3	-30%
C/C(=N/NC(=O)c1cccs1)c1ccc(Cl)cc1	nt	nt	nt	nt	-2	-12%
O=C(/C=C/c1cccs1)NC(=S)NNC(=O)c1ccccc1	nt	nt	nt	nt	-17	?
COc1ccc(Cc2[nH]n3c(=O)cc(C)nc3c2-c2ccccc2)cc1	?	1%	1%	-3%	-3	20%
Cc1cccc(N/N=C/c2ccccc2O)c1	24%	6%	6%	-5%	7	40µM*
CCc1nc2ccccc2c(C(=O)OCC(=O)Nc2cccc(S(=O)(=O)NC3=NCCCCC3)c2)c1C	16µM*	-1%	-2%	-25%	-5	-9%
CCC(=O)Nc1c(-c2cc(=O)oc3ccc(C(C)C)cc23)oc2ccccc12	nt	nt	nt	nt	16	?
CCS(=O)(=O)N1CCCC(C(=O)c2ccc(OC)cc2C)C1 (centres undefined)	-14%	10%	-1%	-9%	-8	0%
COc1ccc(C(=O)NNC(=S)NC(=O)c2cc(-c3ccccc3)nc3ccccc23)cc1	18µM*	0%	21%	?	-1	?
CC(C)c1ccc2oc(-c3cccc(NC(=O)c4cccnc4)c3)nc2c1	nt	nt	nt	nt	-1	?
COc1ccc(-c2cn(-c3ccccc3)c3[n+]2CCS3)cc1	2.6µM*	5%	2%	-12%	-3	1%
Cc1cc(C)c(C)c(C(=O)CSc2nnc(-c3ccc4[nH]c(C)c(C)c4c3)o2)c1C	12µM*	10%	-1%	?	-3	i
O=C(/C=C/c1ccco1)N1CCN(Cc2ccc(C(F)(F)F)cc2)CC1	nt	nt	nt	nt	4	?
CCn1c(=O)c2ccccc2n(Cc2cccc([N+](=O)[O-])c2)c1=O	-12%	-8%	-1%	1%	-35*	nt
CC(Sc1nc(N)c2c3c(sc2n1)CSC(C)(C)C3)C(=O)Nc1ccccc1 (centres undefined)	18µM*	7%	4%	?	0	-20%
CN(C)S(=O)(=O)c1ccc(Cl)c(C(=O)NCc2ccnc(N3CCCC3)c2)c1	nt	nt	nt	nt	1	11%
CN(CC(=O)Nc1cccc(S(=O)(=O)N2CCOCC2)c1)CC(=O)Nc1ccc(Cl)c(C(F)(F)F)c1	21µM*	-2%	3%	?	-2	18%
COc1ccc(NC(=O)c2c(NC(=O)C(F)(F)F)sc3c2CCCCC3)cc1	1.8µM*	25%	8%	?	-4	-20%
COC1=C(Nc2ccc(C)cc2)C(=O)c2ccccc2C1=O	16µM*	-4%	1%	?	21	-20%
CC(C)OCCCNC(=O)c1ccc2c(c1)NC(=O)c1ccccc1S2	21µM*	2%	3%	0%	-2	?
Cc1ccc(-c2csc(-c3ccccc3)n2)cc1C	nt	nt	nt	nt	10	33%
CC1(CBr)C2CCC1(CBr)c1nc3cc(Cl)c(Cl)cc3nc12 (centres undefined)	nt	nt	nt	nt	-7	6%
SMILES	Nrf2 inh	IDH1 R132H inh	Nrf2 ARE act	A549 viability	LDHA block	ALOX12 inh
COc1cc(NC(=O)c2ccc3c(c2)NC(=O)CS3)c(OC)cc1Cl	nt	nt	nt	nt	-1	-32%
CS(=O)(=O)NC1CCCN(C(=O)c2ccc(Cl)cc2F)C1 (centres undefined)	nt	nt	nt	nt	-3	6%
COc1ccc(Br)c2oc(S)cc(=O)c12	0%	-7%	5%	-1%	-6	6.3µM*
Cc1c(C(=O)c2cccc(C(F)(F)F)c2)c2ccccn2c1CCC#N	nt	nt	nt	nt	2	?
COc1ccc2c(C)c(CC(=O)Nc3nnc(C4CC4)s3)c(=O)oc2c1OC	nt	nt	nt	nt	-5	-5%
O=C(N/N=C/C(Cl)=C/c1ccccc1)c1cnccn1	?	6%	11µM*	-3%	-13	-3%
CCCCCCNC(=O)c1cc(-c2cccc(Br)c2)nc2ccccc12	nt	nt	nt	nt	4	?
CC1CCCC(NC(=O)c2ccc(F)cc2Br)C1C (centres undefined)	nt	nt	nt	nt	1	2%
O=C(CC(=O)c1cc(Cl)ccc1O)c1ccccc1	?	2%	?	-16%	1	-7%
O=Cc1ccc(-c2nc3ccccc3s2)o1	?	-6%	5%	-3%	-3	-2%
COc1ccc(C(=O)NCCc2c[nH]c3ccccc23)cc1S(=O)(=O)N1CCCCC1C (centres undefined)	-17%	2%	2%	-12%	-7	23%
O=C(NC1CCCCC1)C(c1cccc2ccccc12)n1c(=O)c(-c2ccco2)nc2ccccc21 (centres undefined)	nt	nt	nt	nt	-1	18µM*
CCc1ccc(CN(C(=O)c2ccco2)C2CCS(=O)(=O)C2)cc1 (centres undefined)	-23%	3%	0%	-1%	-9	6%
Cc1ccsc1C(=O)/C(C#N)=C\c1ccc(OC(F)F)cc1	nt	nt	nt	nt	4	?
CCOC(=O)C1CCCN(c2c(C(=O)c3ccc(C)cc3)cnc3ccc(OCC)cc23)C1 (centres undefined)	23µM*	?	0%	?	5	?
COc1ccc(CCNc2ccc(N3C(=O)CC(C)C3=O)cc2[N+](=O)[O-])cc1OC (centres undefined)	15µM*	2%	2%	-30%	0	-27%
CN(C)S(=O)(=O)c1ccc(N2CCOCC2)c(C(=O)N2CCc3ccccc32)c1	nt	nt	nt	nt	0	-22%
O=C(Nc1ccccc1)c1cccc(S(=O)(=O)NCc2ccco2)c1	16µM*	3%	15%	?	-8	-44%
Oc1ccc2ccccc2c1SSc1c(O)ccc2ccccc12	nt	nt	nt	nt	nt	1.7µM*
Cn1c(=O)c2cc(C(=O)Nc3ccc(Cl)c4ncccc34)cnc2n(C)c1=O	nt	nt	nt	nt	4	-1%
CCN(CC)S(=O)(=O)c1ccc(S(=O)(=O)Nc2cccc(S(N)(=O)=O)c2)cc1	nt	nt	nt	nt	2	0%
O=C1S/C(=C\c2cccs2)C(=O)N1c1ccc(O)cc1	?	7%	7%	0%	-10	0%
